Measured values as given in PubChem BioAssay (NCATS).
Inconclusive results are not listed. A number with no mark means an inactive call. Calls of active or inactive are those of the source. Calls come from the whole dose curve; as a rule, active = well fitted inhibition curve with a large enough effect; inconclusive = small, poorly fitted or top-dose-only effect; inactive = flat fitted curve, though single readings scatter.

These compounds were tested on CP203 (assay: qHTS profiling for inhibitors of Plasmodium falciparum proliferation (AID 504749; note: nearly all actives have a fitted effect of over 60% in size;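 for activity, negative = inhibition: 0% = DMSO vehicle and full inhibition = artemisinin control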)). Conditions: P. falciparum in erythrocytes, SYBR Green DNA, 72 h; series mostly up to 28.7 µM; activity, negative = inhibition: at the top concentration.
Source text: NIH National Institute of Allergy and Infectious Diseases [NIAID] NIH Chemical Genomics Center [NCGC] MLPCN Grant: None Assay Provider: Xinzhuan Su, NIAID NCGC Assay Overview: Plasmodium falciparum is a virulent malarial parasite that kills 1-2 million people worldwide each year. Transmitted by mosquitoes, the sporozoite form of the parasite enters the blood stream to infect hepatocytes, where they become merozoites that infect red blood cells (erythrocytes). Within erythrocytes, merozoites begin a […] cycle of growth and division, after which the parasite is released to infect new red blood cells. Gametocytes, which form within erythrocytes as well, circulate in the bloodstream and are ingested by the mosquito, thereby completing the life cycle. To profile malarial isolates for differential chemical responses and to identify inhibitors of malarial growth, an assay that measures P. falciparum growth and replication within erythrocytes was employed. This assay uses a DNA binding fluorescent dye (SYBR Green) to detect parasite DNA following cell lysis. Because mature erythrocytes lack DNA, only Plasmodium-derived DNA is detected.
NCGC Assay Protocol Summary: The SYBR Green viability assay was adapted from a method described previously (Plouffe et al., 2008). For screening 3 ul culture medium was dispensed into 1536 well black clear bottom plates (Aurora Biotechnologies) using a Multidrop Combi (Thermo Fisher Scientific Inc.), 23 nL compounds in DMSO were added by a pin tool (Kalypsys), and 5 ul of erythrocytes infected with P. falciparum (0.3% parasitemia, 2.5% hematocrit final concentration) were added. The plates were incubated at 37 C in a humidified incubator in 5% CO2 for 72 h, and 2 ul lysis buffer (20 mM Tris HCl, 10 mM EDTA, 0.16% saponin, 1.6% triton X, 10X SYBR Green I supplied as 10,000X […] by Invitrogen) was added to each well. The plates were mixed for 25 sec with gentle shaking and incubated overnight at room temperature in the dark. The following morning, fluorescence intensity at 485(14) nm excitation and 535(25) nm emission wavelengths was measured on an EnVision (Perkin Elmer) plate reader. Plate reads were normalized relative to the control inhibitor (0.29 uM artemisinin) and vehicle (DMSO) wells present on each plate and then corrected by an algorithm using vehicle-only control plates at the beginning and end of the compound plate stack.
Potency is the fitted concentration of half-maximal effect.

| SMILES | Potency | activity, negative = inhibition |
| --- | --- | --- |
| CN1CCC(=C2c3ccccc3CC(=O)c3sccc32)CC1 | 8.49 µM (active) |  |
| CN1C(C(=O)Nc2ccccn2)=C(O)c2ccccc2S1(=O)=O |  | 1.68% [at 12.8 µM] |
| CC[N+](CC)(CC)CCOc1cccc(OCC[N+](CC)(CC)CC)c1OCC[N+](CC)(CC)CC |  | 2.35% |
| O=C(Nc1ccc([N+](=O)[O-])cc1Cl)c1cc(Cl)ccc1O | 0.478 µM (active) |  |
| Cc1cc(C(C)(C)C)cc(C)c1CC1=NCCN1 |  | -12.7% [at 12.8 µM] |
| CCC1(c2ccccc2)C(=O)NCNC1=O |  | 5.23% |
| CCOC(=O)c1ncn2c1CN(C)C(=O)c1cc(F)ccc1-2 |  | -0.039% |
| Nc1nnc(-c2cccc(Cl)c2Cl)c(N)n1 |  | -4.76% |
| CS(=O)(=O)CCNCc1ccc(-c2ccc3ncnc(Nc4ccc(OCc5cccc(F)c5)c(Cl)c4)c3c2)o1 |  | 5.34% |
| Cc1cc(C(C)(C)C)c(O)c(C)c1CC1=NCCN1 |  | -0.0194% |
| O=C(c1ccc(OCCN2CCCCC2)cc1)c1c(-c2ccc(O)cc2)sc2cc(O)ccc12 | 16.9 µM (active) |  |
| Cc1ccc(C(=O)Nc2ccc(S(=O)(=O)O)c3cc(S(=O)(=O)O)cc(S(=O)(=O)O)c23)cc1NC(=O)c1cccc(NC(=O)Nc2cccc(C(=O)Nc3cc(C(=O)Nc4ccc(S(=O)(=O)O)c5cc(S(=O)(=O)O)cc(S(=O)(=O)O)c45)ccc3C)c2)c1 |  | -9.29% |
| Cn1cnc2c1c(=O)[nH]c(=O)n2C |  | -10.5% |
| CC#C[C@]1(O)CC[C@H]2[C@@H]3CCC4=CC(=O)CCC4=C3[C@@H](c3ccc(N(C)C)cc3)C[C@@]21C | 19 µM (active) |  |
| CS(=O)(=O)Nc1ccc([N+](=O)[O-])cc1Oc1ccccc1 |  | 0.519% [at 12.8 µM] |
| CN(C)c1nc(N(C)C)nc(N(C)C)n1 |  | 4.02% [at 12.8 µM] |
| CC(C)Cc1ccc(C(C)C(=O)O)cc1 (stereo not given) |  | -2.88% |
| CC(C)C(=O)Nc1ccc([N+](=O)[O-])c(C(F)(F)F)c1 |  | -3.08% |
| CN1CCN2c3ccccc3Cc3ccccc3C2C1 (stereo not given) |  | 0.292% |
| NCCCCCC(=O)O |  | -0.281% [at 12.8 µM] |

| SMILES | Potency | activity, negative = inhibition |
| --- | --- | --- |
| Cn1c(=O)c2[nH]cnc2n(C)c1=O |  | 9.47% |
| Cn1c(=O)c2c(ncn2C)n(C)c1=O |  | 6.74% |
| COc1ccccc1OCC(O)CN1CCN(CC(=O)Nc2c(C)cccc2C)CC1 (stereo not given) |  | 2.8% |
| O=C(c1ccc(F)cc1)C1CCN(CCn2c(=O)[nH]c3ccccc3c2=O)CC1 |  | 3.39% |
| CCOC(=O)Nc1ccc(NCc2ccc(F)cc2)nc1N |  | -22.8% |
| CC(C)NCC(O)COc1ccc(CCOCC2CC2)cc1 (stereo not given) |  | -7.88% |
| NS(=O)(=O)c1cc2c(cc1Cl)NCNS2(=O)=O |  | 10.7% |
| COc1ccccc1N1CCN(CC(O)COc2cccc3ccccc23)CC1 (stereo not given) |  | -10.5% |
| CC(C)(Oc1ccc(C2CC2(Cl)Cl)cc1)C(=O)O (stereo not given) |  | -0.612% |
| CC(CCc1ccc(O)cc1)NCCc1ccc(O)c(O)c1 (stereo not given) |  | -0.944% |
| CCOC(=O)C(C)(C)Oc1ccc(Cl)cc1 |  | -11.3% |
| NCCS(=O)(=O)O |  | -0.006% |
| CN(Cc1cnc2nc(N)nc(N)c2n1)c1ccc(C(=O)N[C@@H](CCC(=O)O)C(=O)O)cc1 |  | -2.45% |
| OCCN1CCN(CCCN2c3ccccc3Sc3ccc(C(F)(F)F)cc32)CC1 | 13.5 µM (active) |  |
| O=C1N(c2ccccc2)c2ccccc2C1(Cc1ccncc1)Cc1ccncc1 |  | 2.2% |
| CC(C)(C)C(=O)Oc1ccc(S(=O)(=O)Nc2ccccc2C(=O)NCC(=O)O)cc1 |  | 1.23% |
| Cc1cn([C@H]2C=C[C@@H](CO)O2)c(=O)[nH]c1=O |  | 4.91% |
| NC12CC3CC(CC(C3)C1)C2 |  | 3.1% |
| Clc1ccc2c(c1)C(N1CCNCC1)=Nc1ccccc1O2 |  | -12.4% |
| C[C@](N)(Cc1ccc(O)c(O)c1)C(=O)O |  | -6.24% |
